Test results as given in PubChem BioAssay.
Activity calls are given as the source filed them.

Legend:
[1] = compound effects on lung adenocarcinoma cell viability – A549, calcein-AM fluorescence, 48 h, basal, profiling panel (AID 1162); conditions: higher = more signal
[2] = compound effects on differentiated 3T3-L1 adipocyte viability – cell-based, 3T3-L1 adipocytes, calcein-AM fluorescence, 48 h, basal, profiling panel (AID 1163); conditions: 3T3-L1 adipocytes viability, higher = more signal
[3] = compound effects on hepatocellular carcinoma cell viability – HepG2, calcein-AM fluorescence, 48 h, basal, profiling panel (AID 1164); conditions: higher = more signal
[4] = compound effects on multiple myeloma cell viability – MM1S, calcein-AM fluorescence, 48 h, basal, profiling panel (AID 1165); conditions: higher = more signal
[5] = calcein-AM signal in unstimulated myeloma cells – cell-based, calcein-AM fluorescence, 48 h, PK04 Diversity Set, profiling panel (AID 1166); conditions: RPMI8226 myeloma viability, higher = more signal;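 further: cells grown under basal conditions without added stimulus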
[6] = JC-1 mitochondrial signal, unstimulated HepG2 cells – cell-based, JC-1 fluorescence, 24 h, 100 nL compound, profiling panel (AID 1167); conditions: HepG2 mitochondrial potential, higher = more signal
[7] = JC-1 mitochondrial signal, unstimulated adipocytes – cell-based, JC-1 fluorescence, 3T3-L1 adipocytes, 24 h, 100 nL compound, profiling panel (AID 1168); conditions: JC-1 mitochondrial fluorescence, higher = more signal, called active from +8 up or from −8 down
[8] = JC-1 mitochondrial signal, unstimulated myeloma cells – cell-based, JC-1 fluorescence, RPMI8226, 24 h, 100 nL compound, profiling panel (AID 1169); conditions: JC-1 mitochondrial potential fluorescence, higher = more signal
[9] = JC-1 mitochondrial signal, unstimulated MM1S myeloma – cell-based, JC-1 fluorescence, 24 h, 100 nL compound, profiling panel (AID 1170); conditions: MM1S mitochondrial potential, higher = more signal
[10] = resazurin metabolic signal in A549 cells – cell-based, resazurin fluorescence, 24 h, PK04 Diversity Set, profiling panel (AID 1171); conditions: A549 viability, higher = more signal, called active from +8 up or from −8 down
Further: test concentration not given here.

## COc1ccc([Si](C)(C)[C@H]2[C@H](CCn3cc([C@H](O)c4ccccc4)nn3)O[C@@]3(C(=O)N(C)c4ccccc43)[C@@H]2C)cc1
[1]
  z-score: 0.239
[2]
  z-score: -0.233
[3]
  z-score: 0.132
[4]
  z-score: -0.615
[5]
  z-score: -1.79
[6]
  z-score: -0.602
[7]
  z-score: 0.331 (inactive)
[8]
  z-score: -1.16
[9]
  z-score: -0.396
[10]
  z-score: 0.32 (inactive)

## [N-]=[N+]=NCc1ccccc1[C@H]1OC(c2ccc(OCCCO)cc2)=N[C@@]1(Cc1ccccc1)C(=O)N1CCCCC1
[1]
  z-score: 0.562
[2]
  z-score: -0.359
[3]
  z-score: 0.505
[4]
  z-score: -0.085
[5]
  z-score: -0.909
[6]
  z-score: 0.732
[7]
  z-score: -0.677 (inactive)
[8]
  z-score: -0.931
[9]
  z-score: -0.854
[10]
  z-score: 0.151 (inactive)

## CN1CCC(CCCO)=CC1c1cccs1 (stereo not given)
[1]
  z-score: 0.251
[2]
  z-score: 0.335
[3]
  z-score: 0.369
[4]
  z-score: 0.277
[5]
  z-score: 0.0383
[6]
  z-score: -0.927
[7]
  z-score: -1.51 (inactive)
[8]
  z-score: 0.247
[9]
  z-score: 0.00928
[10]
  z-score: -0.0596 (inactive)

## Cc1ccc(S[C@]2(C(=O)NCC(C)C)CC(=O)N(Cc3cc(C(F)(F)F)cc(C(F)(F)F)c3)[C@@H]2c2ccc(CO)cc2)cc1
[1]
  z-score: -0.174
[2]
  z-score: 0.518
[3]
  z-score: -0.527
[4]
  z-score: -0.741
[5]
  z-score: -0.744
[6]
  z-score: -0.444
[7]
  z-score: -0.612 (inactive)
[8]
  z-score: 0.244
[9]
  z-score: -0.133
[10]
  z-score: -0.0187 (inactive)

## COc1ccc([C@H]2C[C@H]3C(Br)=C[C@@]2(CO)C(=O)[C@]32CO2)cc1
[1]
  z-score: -0.0583
[2]
  z-score: -0.335
[3]
  z-score: -0.898
[4]
  z-score: -2.71
[5]
  z-score: -0.106
[6]
  z-score: -2.76
[7]
  z-score: 0.134 (inactive)
[8]
  z-score: -0.401
[9]
  z-score: -1.09
[10]
  z-score: 0.417 (inactive)

## O=C1OCCC=C[C@H]2OC34C=CCN(Cn5nnc6ccccc65)C(=O)[C@H]3N(CCO)C(=O)[C@@H]4C12 (stereo not given in full)
[1]
  z-score: -0.679
[2]
  z-score: 0.432
[3]
  z-score: -0.556
[4]
  z-score: 0.897
[5]
  z-score: -1.08
[6]
  z-score: -0.298
[7]
  z-score: 0.756 (inactive)
[8]
  z-score: 0.42
[9]
  z-score: -0.0431
[10]
  z-score: 0.293 (inactive)

## N#Cc1ccc(C(O)C2C=CC3C(=O)N(c4ccccc4)C(=O)C3N2Nc2ccccc2F)cc1 (stereo not given)
[1]
  z-score: 0.545
[2]
  z-score: -1.05
[3]
  z-score: -0.245
[4]
  z-score: 0.755
[5]
  z-score: -0.406
[6]
  z-score: -0.776
[7]
  z-score: -0.872 (inactive)
[8]
  z-score: 0.585
[9]
  z-score: -0.0841
[10]
  z-score: 0.0801 (inactive)

## COCCCNC(=O)[C@@]1(Sc2ccc(C)cc2)CC(=O)N(Cc2ccccc2Cl)[C@@H]1c1ccc(CO)cc1
[1]
  z-score: 0.102
[2]
  z-score: 0.381
[3]
  z-score: -0.646
[4]
  z-score: 0.661
[5]
  z-score: -0.218
[6]
  z-score: -0.627
[7]
  z-score: -0.554 (inactive)
[8]
  z-score: 0.118
[9]
  z-score: -2.29
[10]
  z-score: 1.76 (inactive)

## [N-]=[N+]=Nc1ccccc1C[C@@]1(C(=O)N2CCCCC2)N=C(c2ccc(OCCCO)cc2)O[C@@H]1c1ccccc1N=[N+]=[N-]
[1]
  z-score: -0.911
[2]
  z-score: 0.0245
[3]
  z-score: -1.7
[4]
  z-score: -3.47
[5]
  z-score: -4.35
[6]
  z-score: -1.21
[7]
  z-score: -0.923 (inactive)
[8]
  z-score: -1.3
[9]
  z-score: -2.21
[10]
  z-score: -0.797 (inactive)

## C[N+](C)(C)CCCCCCNC(=O)[C@H]1C[C@H]2C(=O)N[C@@H](Cc3ccccc3)C(=O)N2[C@H]1c1cccc(OCCO)c1
[1]
  z-score: -0.344
[2]
  z-score: -1.04
[3]
  z-score: -0.695
[4]
  z-score: 0.245
[5]
  z-score: 0.517
[6]
  z-score: -1.25
[7]
  z-score: -0.371 (inactive)
[8]
  z-score: -0.186
[9]
  z-score: -0.545
[10]
  z-score: 0.568 (inactive)

## [N-]=[N+]=NCc1ccccc1C[C@@]1(C(=O)NCC(O)CO)N=C(c2ccc(OCCCO)cc2)O[C@@H]1c1ccccc1 (stereo not given in full)
[1]
  z-score: -1.64
[2]
  z-score: 0.195
[3]
  z-score: -3.17
[4]
  z-score: -3.22
[5]
  z-score: -1.82
[6]
  z-score: -2.54
[7]
  z-score: 1.67 (inactive)
[8]
  z-score: -1.12
[9]
  z-score: -0.123
[10]
  z-score: -1.01 (inactive)

## CCCCN1CC=CC23O[C@@H]4/C=C\CCCOC(=O)C4[C@H]2C(=O)N(CCCO)[C@@H]3C1=O (stereo not given in full)
[1]
  z-score: -0.609
[2]
  z-score: 0.803
[3]
  z-score: 0.186
[4]
  z-score: -0.614
[5]
  z-score: -0.568
[6]
  z-score: -0.795
[7]
  z-score: 1.19 (inactive)
[8]
  z-score: 0.16
[9]
  z-score: 0.597
[10]
  z-score: 0.216 (inactive)

## C=C(CCCC)C(=O)CC[C@H](OC(=O)c1cccnc1)c1ccc(OCCO)cc1
[1]
  z-score: -0.15
[2]
  z-score: 0.355
[3]
  z-score: -0.478
[4]
  z-score: -3.34
[5]
  z-score: -3.28
[6]
  z-score: 0.697
[7]
  z-score: -0.597 (inactive)
[8]
  z-score: -0.658
[9]
  z-score: -1.44
[10]
  z-score: -0.475 (inactive)

## C=CCC(OC(C)=O)[C@@H]1[C@@H](N(Cc2ccc(-c3cccc(C(F)(F)F)c3)o2)C(=O)Cc2ccc(OC)cc2)c2cc(OCCCO)ccc2N1C(=O)c1ccc2ccccc2c1 (stereo not given in full)
[1]
  z-score: -0.138
[2]
  z-score: 1.13
[3]
  z-score: -0.589
[4]
  z-score: 0.269
[5]
  z-score: -0.738
[6]
  z-score: 2.15
[7]
  z-score: -0.75 (inactive)
[8]
  z-score: -0.442
[9]
  z-score: 0.675
[10]
  z-score: -0.186 (inactive)
